# Results: PubChem BioAssay (NCATS)
# Inconclusive results are not listed. Unmarked numbers belong to inactive results. The source made the active and inactive calls. The call rests on the fitted dose curve.
# Test: Cytotoxicity counterscreen for inhibitors of SARS-CoV-2 cell entry (AID 1645845); further: nearly all actives have a fitted effect of over 50% in size
# Conditions: cell viability (SARS-CoV-2 entry assay cells); series mostly up to 57.1 µM; activity change, negative = cytotoxicity: at the top concentration
# From the text: Assay Provider: Wei Zheng, Ph.D.
# National Center for Advancing Translational Sciences, National Institute of Health, Rockville, MD.
# SARS-CoV-2 spike protein, within the viral envelope, mediates viral attachment and infection of host cells. The SARS-CoV-2 spike protein specifically binds to the host receptor ACE2 (Angiotensin-converting enzyme 2). This interaction promotes endocytosis of the viral particle, additional events lead to viral-host cell membrane fusion and release of the viral contents, allowing viral replication.
# While SARS-CoV-2 requires BSL-3 facilities for live virus work, pseudo-typed partices (PP) that incorporate SARS-CoV-2 spike proteins without replication elements could facilitate studies on viral entry mechanisms in a BSL-2 setting. This PP cell entry assay could also enable screening of small molecule compound libraries in BSL-2 setting to identify inhibitors of SARS-CoV-2 cell entry. To eliminate false positive compounds, ATP content cytotoxicity assay was screened in the same cell line.
# SEQUENCE No. (e.g., 1, 2, 3, etc.); […] (e.g., Cells, Incubation, Reagent, etc.); VALUE and DESCRIPTION.
# 1. Cells. Seed 1500 HEK293-ACE2 cells (Expi293F with stable expression of human ACE2) in 2 uL/well media (DMEM, 10% FBS, 1x L-glutamine, 1x Pen/Strep, 1 ug/ml puromycin) in white 1536-well assay plates (Greiner #782073).
# 2. Incubation. Incubate at 37 C with 5% CO2 overnight (~16 h).
# 3. Compounds. Dispense 23 nL/well compounds in DMSO via pin transfer.
# 4. Incubation. Incubate for 1 h at 37C 5% CO2.
# 5. Reagent. Dispense 2 uL/well of media (DMEM, 10% FBS, 1x L-glutamine, 1x Pen/Strep, 1 ug/ml puromycin).
# 6. Incubation. Incubate at for 48h at 37C 5% CO2
# 7. Reagent. Dispense 4 uL/well of ATPLite 1step luminescence assay reagent (PerkinElmer #6016739).
# 8. Incubation. Incubate for 15 min at room temperature.
# 9. Detection. Read luminescence signal (Viewlux plate reader, PerkinElmer). Data was normalized with wells containing cells as 100%, and wells without cells (media only control) as 0%.
# On the % scale 0 is the no-effect control and ±100 the full control effect; potency means the concentration at half of the fitted maximal effect.
SMILES,outcome,Potency,"activity change, negative = cytotoxicity"
CN(C)CCC(O)(c1ccccc1)c1ccccc1Cl (stereo not given),inactive,,
CCC[C@H](NC(=O)/C(C#N)=C/c1cccc(Br)n1)c1ccccc1,,20 µM (active),
CCc1cc2c(c(OCC(F)(F)F)c(C(=O)NC3CCN(C(=O)CO)CC3)n2C)c(=O)n1CC(=O)c1ccccc1,inactive,,
Cc1nc(NC(=O)N2CCC[C@H]2C(N)=O)sc1-c1csc(C(C)(C)C)n1,,,0.577%
NS(=O)(=O)NCCNc1nonc1C(=Nc1ccc(F)c(Br)c1)NO,inactive,,
CO[C@H]1CCC(O[C@H]2C[C@H]([C@]3(C)CC[C@]4(C[C@H](O)[C@@H](C)[C@@H]([C@@H](C)/C=C(\C)C(=O)[C@H](C)C[C@H](C)C(=O)O)O4)O3)O[C@]3(O[C@@H]([C@H]4O[C@@](O)(CO)[C@H](C)C[C@@H]4C)C[C@@H]3C)[C@@H]2C)O[C@@H]1C (stereo not given in full),,,-9.36%
CC1(C)C2CCC1(C)C(O)C2 (stereo not given),inactive,,
CCNCCS(=O)(=O)NC[C@@]1(c2ccccc2)SC(NC(=O)C(C)(C)C)=NN1C(=O)C(C)(C)C,,,-7.63%
Nc1nc(OC(c2ccc(-c3cccc(F)c3)cc2)C(F)(F)F)cc(-c2ccc(C[C@@H](N)C(=O)O)cc2)n1 (stereo not given in full),inactive,,
O=C(NCc1ccccc1)[C@H](Cc1ccccc1)NC(=O)[C@H]1O[C@@H]1C(=O)NCCc1ccc(O)cc1,inactive,,
CC(=O)O[C@]1(C(C)=O)CC[C@H]2[C@@H]3C=C(C)C4=CC(=O)CC[C@@H]4[C@H]3CC[C@@]21C,,,-13.2%
CCc1ccc(Nc2c(F)c(F)cc(F)c2F)c(CC(=O)O)c1,inactive,,
CNCc1ccc(-c2cc(-c3nc(-c4ccc(S(=O)(=O)C(C)C)cc4)cnc3N)on2)cc1,,,-1.68%
CCC(CC)[C@H](NC(C)=O)[C@@H]1[C@H](O)[C@@H](C(=O)O)C[C@H]1N=C(N)N,inactive [at 0.702 µM],,
CC(C)[C@H](N)C(=O)O,inactive,,
C[N+]1(C)[C@@H]2CC(OC(=O)C(O)(c3cccs3)c3cccs3)C[C@H]1[C@H]1O[C@@H]12 (stereo not given in full),inactive,,
CCCCCCCC(=O)N[C@H](CN1CCCC1)[C@H](O)c1ccc2c(c1)OCCO2,,,-18.6%
COC(=O)C1=C(C)NC(c2ncc(F)cc2F)=N[C@@H]1c1ccc(F)cc1Cl,inactive,,
O=c1c2c(c1=O)N(CCP(=O)(O)O)CCCN2,,,-23.9% [at 114 µM]
COc1c(O)cc2c(c1O)[C@H]1O[C@@H](CO)[C@H](O)[C@@H](O)[C@@H]1OC2=O,inactive,,

SMILES,outcome,Potency,"activity change, negative = cytotoxicity"
C#C[C@]1(O)CC[C@H]2[C@@H]3CCC4=CC(=O)CC[C@@H]4[C@H]3C(=C)C[C@@]21CC,inactive,,
NC(=O)c1nc(F)c[nH]c1=O,,inactive,
Cc1nc(C)c(CN2CCN(C(c3ccc(F)cc3)c3ccc(F)cc3)CC2)nc1C,inactive,,
CCCCOC(=O)C(=O)Nc1cccc(-c2nn[nH]n2)c1,inactive,,
NCCCC[C@H](N)C(=O)O,,,2.36% [at 0.702 µM]
Cc1[nH]c(/C=C2\C(=O)Nc3ccc(F)cc32)c(C)c1C(=O)NC[C@H](O)CN1CCOCC1,,,-7.38%
COc1cc2c(cc1O)CCN[C@]21CS[C@@H]2c3c(OC(C)=O)c(C)c4c(c3[C@H](COC1=O)N1[C@@H]2[C@H]2c3c(cc(C)c(OC)c3O)C[C@@H]([C@@H]1O)N2C)OCO4,,,-20.3% [at 11.3 µM]
Cc1cccc(C)c1NC(=O)C1CCCCN1C (stereo not given),inactive,,
COC[C@H]1C[C@@H](c2ncc(-c3ccc4c(c3)COc3cc5c(ccc6[nH]c([C@@H]7CC[C@H](C)N7C(=O)[C@@H](NC(=O)OC)C(C)C)nc65)cc3-4)[nH]2)N(C(=O)[C@H](NC(=O)OC)c2ccccc2)C1,inactive,,
C[C@@H]1C[C@H]2[C@@H]3C[C@H](F)C4=CC(=O)C=C[C@]4(C)[C@@]3(F)[C@@H](O)C[C@]2(C)[C@@]1(O)C(=O)COC(=O)C(C)(C)C,inactive,,
CC12C=CC(=O)NC1CCC1C2CCC2(C)C(C(=O)Nc3cc(C(F)(F)F)ccc3C(F)(F)F)CCC12 (stereo not given),,,2.46%
CCOC(=O)Cc1ccc(-c2ccccc2)cc1,inactive [at 114 µM],,
CC(=O)N(CC(C)C(=O)O)c1c(I)cc(I)c(N)c1I (stereo not given),,,1.28%
CCC(C(=O)NC(N)=O)c1ccccc1 (stereo not given),inactive,,
CC(C)NC(=O)N1CC[C@H](N=C2Nc3cc(F)ccc3N(CC(F)F)c3ccc(Cl)cc32)C1,,,-6.46% [at 19 µM]
CCCCCCCCCCCCCCCCCC(=O)[O][Al],,,0.759% [at 5.25 µM]
O=C(/C=C/c1ccc(/C=C/C(=O)Nc2ccc(C3=NCCN3)cc2)cc1)Nc1ccc(C2=NCCN2)cc1,,,-2.26% [at 5.25 µM]
CCOc1cc(C(C)(C)C)ccc1C1=N[C@@](C)(c2ccc(Cl)cc2)[C@@](C)(c2ccc(Cl)cc2)N1C(=O)N1CCN(CC(=O)N2CCOCC2)CC1,inactive [at 37.9 µM],,
CC#CC(=O)N1CCC[C@H]1c1nc(-c2ccc(C(=O)Nc3ccccn3)cc2)c2c(N)nccn12,,,2.05% [at 27.1 µM]
COC(=O)C1=C(C)NC(c2ncc(F)cc2F)=N[C@H]1c1ccc(F)cc1Cl,,,1.01%
